Laboratory results taken from PubChem BioAssay (NCI).
About 83,000 compounds went through this panel and 20% of them were active in at least one assay; those are over-represented in the sample as a whole.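 Plates (96-well) were seeded with cells, treated with compound at one concentration, and incubated for 48 hours before percent growth was determined.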 The source made the active and inactive calls. How the source made its calls: active means growth percent below 10; inactive means the rest.

Experiments:
Experiment in all cases: NCI-60 one-dose screen, 48 h (100 = growth as untreated, 0 = no growth, -100 = all killed)
Details in all cases: 10 µM unless noted
SK-MEL-2 melanoma = test system: SK-MEL-2 melanoma
EKVX NSCLC = test system: EKVX NSCLC
SN12C renal = test system: SN12C renal
UO-31 renal = test system: UO-31 renal
TK-10 renal = test system: TK-10 renal
ACHN renal = test system: ACHN renal
A498 renal = test system: A498 renal
CCRF-CEM leukemia = test system: CCRF-CEM leukemia
MOLT-4 leukemia = test system: MOLT-4 leukemia
SR leukemia = test system: SR leukemia

Measured: growth

CCOC(=O)C1=C(C)n2nc(CC#N)c(C#N)c2NC1c1ccc(Cl)cc1 (configuration not stated)
inactive: SK-MEL-2 melanoma 105% | EKVX NSCLC 89% | SN12C renal 96.6% | UO-31 renal 73.3% | TK-10 renal 123% | ACHN renal 90.8% | A498 renal 98.6% | CCRF-CEM leukemia 96.4% | MOLT-4 leukemia 104% | SR leukemia 101%

CCCCn1c(=O)c(/C=C/C(=O)/C=C/c2ccc(O)c(OC)c2)cc2ccc(Cl)cc21
active: UO-31 renal 6.03% | CCRF-CEM leukemia 2.91% | MOLT-4 leukemia 8.28% | SR leukemia 3.78%
inactive: SK-MEL-2 melanoma 42.1% | EKVX NSCLC 40.1% | SN12C renal 12.3% | TK-10 renal 54.2% | ACHN renal 19.9% | A498 renal 77.6%

[2H]c1cc2c(c([2H])c1F)/C(=C/c1[nH]c(C)c(C(=O)NCCN(CC)CC)c1C)C(=O)N2
active: SR leukemia 0.469%
inactive: SK-MEL-2 melanoma 14.7% | EKVX NSCLC 44.7% | SN12C renal 24.4% | UO-31 renal 12.3% | TK-10 renal 62.1% | ACHN renal 25.4% | A498 renal 52.6% | CCRF-CEM leukemia 69.5% | MOLT-4 leukemia 20.3%

NCCN1CCNCC1
inactive: SK-MEL-2 melanoma 111% | EKVX NSCLC 114% | SN12C renal 92% | UO-31 renal 90.7% | TK-10 renal 106% | ACHN renal 106% | A498 renal 92.9% | CCRF-CEM leukemia 97% | MOLT-4 leukemia 102% | SR leukemia 99.7%

CC(=O)c1c(OCC#N)ccc2c(C)cc(=O)oc12
inactive: SK-MEL-2 melanoma 95.6% | EKVX NSCLC 105% | SN12C renal 102% | UO-31 renal 114% | TK-10 renal 118% | ACHN renal 99.8% | A498 renal 101% | CCRF-CEM leukemia 105% | MOLT-4 leukemia 101% | SR leukemia 87.1%

O=C(CCCCCCCCC(=O)Nc1cccc(C2=NCCN2)c1)Nc1cccc(C2=NCCN2)c1
inactive: SK-MEL-2 melanoma 99.8% | EKVX NSCLC 105% | SN12C renal 81.6% | UO-31 renal 96.3% | TK-10 renal 92.4% | ACHN renal 112% | A498 renal 93.5% | CCRF-CEM leukemia 98% | MOLT-4 leukemia 89.4% | SR leukemia 65.5%

Cc1cnc(SCc2ccc(Cl)cc2)[nH]c1=S
inactive: SK-MEL-2 melanoma 88.5% | EKVX NSCLC 103% | SN12C renal 103% | UO-31 renal 93.9% | TK-10 renal 95.1% | ACHN renal 104% | A498 renal 90.7% | CCRF-CEM leukemia 106% | MOLT-4 leukemia 106% | SR leukemia 89.7%

C=C(C)[C@@H]1CC[C@]2(C(=O)O)CC[C@]3(C)[C@H](CC[C@@H]4[C@@]5(C)C[C@@H](CC#Cc6ccccc6)C(=O)C(C)(C)[C@@H]5CC[C@]43C)[C@@H]12
inactive: SK-MEL-2 melanoma 61.1% | EKVX NSCLC 28.6% | SN12C renal 43.7% | UO-31 renal 28.9% | TK-10 renal 33.3% | ACHN renal 23.8% | A498 renal 32.9% | CCRF-CEM leukemia 24.9% | MOLT-4 leukemia 22.3% | SR leukemia 38%

O=CN1N=C(c2ccc(Cl)cc2)CC1c1cccc(Nc2ccnc3cc(C(F)(F)F)ccc23)c1 (configuration not stated)
inactive: SK-MEL-2 melanoma 58% | EKVX NSCLC 58.7% | SN12C renal 87.7% | UO-31 renal 48.5% | TK-10 renal 71% | ACHN renal 61.2% | A498 renal 58.6% | CCRF-CEM leukemia 51.7% | MOLT-4 leukemia 33.8% | SR leukemia 30%

C=C(C)[C@@H]1CC[C@]2(C(=O)n3ccnc3)CC[C@]3(C)[C@H](CC[C@@H]4[C@@]5(C)CCCNC(C)(C)[C@@H]5CC[C@]43C)[C@@H]12
active: CCRF-CEM leukemia 0.353% | MOLT-4 leukemia -15.9% | SR leukemia -33%
inactive: SK-MEL-2 melanoma 53.5% | EKVX NSCLC 61.9% | SN12C renal 29.6% | UO-31 renal 43.8% | TK-10 renal 70.5% | ACHN renal 46.6% | A498 renal 84%

COc1ccc(-c2nc(C#N)c(NCC(c3ccc(Cl)cc3)N3CCCCC3)o2)cc1 (configuration not stated)
inactive: SK-MEL-2 melanoma 109% | EKVX NSCLC 95.6% | SN12C renal 103% | UO-31 renal 72% | TK-10 renal 112% | ACHN renal 91.7% | A498 renal 108% | CCRF-CEM leukemia 86.9% | MOLT-4 leukemia 75.9% | SR leukemia 74.5%

COc1cc(/C=C/C(=O)c2cccs2)ccc1OCc1ccc(Cl)nc1
inactive: SK-MEL-2 melanoma 96.7% | EKVX NSCLC 94.8% | SN12C renal 81.1% | UO-31 renal 57.2% | TK-10 renal 111% | ACHN renal 102% | A498 renal 100% | CCRF-CEM leukemia 61.9% | MOLT-4 leukemia 86.6% | SR leukemia 20.5%

C=C1C(=O)O[C@H]2[C@H]1CC/C(COC(=O)c1cccnc1N)=C\CC[C@@]1(C)O[C@@H]21
active: TK-10 renal -6.51% | ACHN renal -3.75% | CCRF-CEM leukemia -3.91% | MOLT-4 leukemia 8.57% | SR leukemia 2.93%
inactive: SK-MEL-2 melanoma 39.1% | EKVX NSCLC 34.1% | SN12C renal 10.4% | UO-31 renal 13.3% | A498 renal 33.8%

CCCCC1=c2c([nH]c3ccc(OC)cc23)=NC2C=CC=NC12 (configuration not stated)
inactive: SK-MEL-2 melanoma 110% | EKVX NSCLC 84.3% | SN12C renal 88.5% | UO-31 renal 75% | TK-10 renal 115% | ACHN renal 91.2% | A498 renal 94.9% | CCRF-CEM leukemia 91.5% | MOLT-4 leukemia 69.5% | SR leukemia 45%

Cc1cccc(C)c1NCc1nnc(-c2ccc(O)cc2)o1
inactive: SK-MEL-2 melanoma 104% | EKVX NSCLC 90.6% | SN12C renal 102% | UO-31 renal 85.5% | TK-10 renal 104% | ACHN renal 98.6% | A498 renal 107% | CCRF-CEM leukemia 94.8% | MOLT-4 leukemia 108% | SR leukemia 119%

COc1ccc(-c2cc(C(=O)N3N=C(c4ccc(N)cc4)CC3c3ccc(OC)cc3)c3cc(OC)ccc3n2)cc1 (configuration not stated)
inactive: SK-MEL-2 melanoma 64.5% | EKVX NSCLC 68.9% | SN12C renal 61.8% | UO-31 renal 56.6% | TK-10 renal 93.8% | ACHN renal 54.5% | A498 renal 71.3% | CCRF-CEM leukemia 63.3% | MOLT-4 leukemia 54.5% | SR leukemia 19.4%

COC1=CC=CC2(OC)C3(O)CCCc4cccc(c43)N3C(=O)COC132 (configuration not stated)
inactive: SK-MEL-2 melanoma 93.9% | EKVX NSCLC 98.6% | SN12C renal 101% | UO-31 renal 82.1% | TK-10 renal 96.7% | ACHN renal 105% | A498 renal 98.4% | CCRF-CEM leukemia 94.8% | MOLT-4 leukemia 97.8% | SR leukemia 109%

O=C(Nc1cc(Nc2ncccc2-c2ncnc3nc[nH]c23)ccc1F)c1cc(C(F)(F)F)cc(C(F)(F)F)c1
inactive: EKVX NSCLC 20.4% | SN12C renal 16.5%
active: SK-MEL-2 melanoma -40% | UO-31 renal -37.4% | TK-10 renal -16.9% | ACHN renal -7.8% | A498 renal -19.1% | CCRF-CEM leukemia 2.41% | MOLT-4 leukemia -33.6% | SR leukemia -21.1%

COc1ccccc1-c1ccc2nc(NC(=O)Nc3cc(C(F)(F)F)cc(C(F)(F)F)c3)sc2c1
inactive: EKVX NSCLC 10.7% | SN12C renal 13% | UO-31 renal 13.1%
active: SK-MEL-2 melanoma -14.1% | TK-10 renal 9.11% | ACHN renal 8.64% | A498 renal -26.7% | CCRF-CEM leukemia 0.889% | MOLT-4 leukemia -15.7% | SR leukemia -23.8%

COC(=O)c1ccc2c(c1)NC(=O)[C@@H]1CCCN21
inactive: SK-MEL-2 melanoma 95% | EKVX NSCLC 94.1% | SN12C renal 101% | UO-31 renal 88.1% | TK-10 renal 127% | ACHN renal 103% | A498 renal 90.4% | CCRF-CEM leukemia 99.5% | MOLT-4 leukemia 84.1% | SR leukemia 81.5%

C=C1C(=O)O[C@H]2[C@H]1CC/C(C=Nc1c(N)cc(C(F)(F)F)cc1Br)=C\CC[C@@]1(C)O[C@@H]21
active: SK-MEL-2 melanoma -31.6% | SN12C renal -21.8% | UO-31 renal -71.5% | TK-10 renal -27.3% | ACHN renal -44.6% | CCRF-CEM leukemia 2.83% | MOLT-4 leukemia -2.99% | SR leukemia -4.04%
inactive: EKVX NSCLC 18.1% | A498 renal 55.2%

O=C(C[n+]1cccc2cc(Cl)ccc21)c1ccc2c(c1)CCCC2
active: MOLT-4 leukemia 1.84%
inactive: SK-MEL-2 melanoma 28.3% | EKVX NSCLC 44.7% | SN12C renal 10.1% | UO-31 renal 91.4% | TK-10 renal 62% | ACHN renal 86.2% | A498 renal 74% | CCRF-CEM leukemia 16% | SR leukemia 19%

O=C1CCc2ccccc2N1
inactive: SK-MEL-2 melanoma 101% | EKVX NSCLC 75.5% | SN12C renal 99.1% | UO-31 renal 90.3% | TK-10 renal 88.2% | ACHN renal 100% | A498 renal 111% | CCRF-CEM leukemia 107% | SR leukemia 93.5%

COc1cc(NC(=O)Nc2cnc(Nc3ccc(N4CCOCC4)cc3)nc2Oc2ccc(F)cc2)cc(OC)c1
inactive: SK-MEL-2 melanoma 101% | EKVX NSCLC 108% | SN12C renal 61.8% | UO-31 renal 93% | TK-10 renal 116% | ACHN renal 99.9% | A498 renal 102% | CCRF-CEM leukemia 92.9% | MOLT-4 leukemia 77.2% | SR leukemia 66.2%

CCOC(=O)NC(Cc1ccccc1)c1ccccc1 (configuration not stated)
inactive: SK-MEL-2 melanoma 99.2% | EKVX NSCLC 105% | SN12C renal 106% | UO-31 renal 93.2% | TK-10 renal 96% | ACHN renal 109% | A498 renal 94% | CCRF-CEM leukemia 98.1% | MOLT-4 leukemia 85.8% | SR leukemia 81.7%

CCCCc1n(Cc2ccc3ccccc3c2)c2ccccc2[n+]1Cc1ccc2ccccc2c1
active: SK-MEL-2 melanoma -73.5% | EKVX NSCLC -84.6% | SN12C renal -92.3% | UO-31 renal -90.3% | TK-10 renal -87.1% | ACHN renal -91.4% | A498 renal -92.7% | CCRF-CEM leukemia -48.2% | SR leukemia -54.1%

Nc1ccccc1NC(=O)c1ccc(CSc2nc(N3CCOCC3)c3cccn3n2)cc1
inactive: EKVX NSCLC 25.8% | SN12C renal 16.6% | ACHN renal 16.3% | SR leukemia 13.4%
active: SK-MEL-2 melanoma -28.9% | UO-31 renal -24.8% | TK-10 renal -10.7% | A498 renal -12.1% | CCRF-CEM leukemia 5.4%
